Results as given in PubChem BioAssay AID1259422 (The Scripps Research Institute Molecular Screening Center, 2018).
The campaign covered roughly 640,000 compounds. About 9,300 (1.5%) were called active. What follows is part of a selection rich in actives, with near analogues and random picks from the rest. A number with no mark means an inactive call. Cut-off read from the data, not from the text of the source: active = inhibition above about 32%; inactive = the rest.

Test: TEAD-YAP interaction inhibition, primary screen, TEAD-YAP interaction inhibitor project, luminescence, HEK-TIYL cells (AID 1259422);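 note: 0% = median of test compound wells and 100% = reference inhibitor wells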
Details: TEAD-Gal4/YAP UAS-luciferase luminescence, at 9.12 µM, active compounds read high

Row | Structure (SMILES) | inhibition
1 | CN(C)S(=O)(=O)c1ccc(NC(=O)COC(=O)c2ccc(NC(N)=O)cc2)cc1 | -1.47%
2 | Cc1ccc(NC(=O)CCn2cccc2)c(C)c1 | -10.1%
3 | CCNC(=O)C1CCN(c2nc(C)cc(C)n2)CC1 | -5.09%
4 | CCOCCCNC(=O)C1CCC(=O)N1C1CCCCC1 (configuration not stated) | -0.7%
5 | COc1ccc(CC(=O)c2ccc(OC)cc2)cc1 | -37.9%
6 | c1ccc(Cn2cc(-c3cnn4c(NCCc5cccnc5)ccnc34)cn2)cc1 | -23.6%
7 | CCOc1ccc(S(=O)(=O)Nc2cc(C)cc(C)c2)cc1 | -1.15%
8 | C/C(=N\NC(=O)Cc1cccn1C)c1ccc(O)cc1 | -12.8%
9 | N#C/C=C(/CC(O)(c1nc2ccccc2s1)C(F)(F)F)N1CCCC1 (configuration not stated) | 2.12%
10 | COc1ccc(Nc2cc(=O)oc3ccccc23)cc1 | 36.2% (active)
11 | Cc1sc(NC(=O)c2ccc(S(=O)(=O)N(C)c3ccccc3)cc2)c(C#N)c1C | 3.35%
12 | COc1ccc(C(=O)N2CCC[C@@H]2[C@@H](O)c2cccs2)cc1Cn1cccn1 | -11.1%
13 | Cc1ccc(-c2ncn(-c3ccc(Nc4nccc(-c5cc(F)cc(N6CCOCC6)c5)n4)cc3)n2)nc1 | 8.1%
14 | CC(C)Cn1c(-c2ccccc2)c[nH]c1=S | 4.66%
15 | COc1ccc(NC(=O)C2C3C=CC4(O3)C2C(=O)N(CCC(C)C)C4C(=O)NC2CCCCC2)cc1 (configuration not stated) | 6.81%
16 | COc1ccc(-c2ccc(C(=O)NC3CC3)s2)cn1 | 40.7% (active)
17 | COc1cc(C(=O)N/N=C\c2ccc(-c3cccc(C(=O)O)c3)o2)cc(OC)c1OC | 64.9% (active)
18 | Cc1ccc(N=C2NC(=O)C(Cc3ccccc3Cl)S2)cc1 (configuration not stated) | 33.1% (active)
19 | CN1CCN(c2ccc(NC(=O)c3cc(Br)cc(Br)c3O)cc2Cl)CC1 | 68% (active)
20 | COc1ccc(N2C(=O)CC(NNC(=O)c3ccccc3O)C2=O)cc1 (configuration not stated) | 8.23%
21 | CCOc1ccc2c(=O)c(-c3ccc4c(c3)OCCCO4)c(C)oc2c1 | -7.66%
22 | C=CCn1c(C)cc(C2=NNC(=NCC)SC2)c1C | 99.6% (active)
23 | N#C/C(=C/c1ccccc1F)C(=O)NCCc1c[nH]c2ccccc12 | 12.4%
24 | NS(=O)(=O)c1ccc(CCNC(=S)Nc2ccccc2F)cc1 | 0.39%
25 | Cc1cc(N2CCOCC2)nc(SCC(=O)N2CCCC2)n1 | 5.97%
26 | Cc1ccccc1CN1CCN2C(=O)[C@H](Cc3ccc(O)cc3)NC(=O)[C@H]2C1 | 0.18%
27 | O=C1CCCN1CCCNc1nc(Nc2ccc(-n3ccnc3)cc2)nc2c1ncn2CCN1CCCC1=O | 4.85%
